Compound activity: PubChem, National Center for Advancing Translational Sciences (NCATS)
An excerpt weighted towards active compounds, which were near 3% of everything screened.
HEK293 viab: cell viability loss counter-screen; hit rate 0.12% among 150,000; AID 1671193; HEK-293-SNCA-luc viability, GF-AFC fluorescence, 24 h; Potency, µM (top dose mostly 57.1 µM), most hits filed as cytotoxic; further: nearly all actives have a fitted effect of over 30% in size
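HEK-293-SNCA-luc cells (1500/well) plated 24 h, then exposed 24 h to a dilution series; GF-AFC added 30 min at 37C, fluorescence 405/540 nm; normalised to medium-only and DMSO wells, Hill fit.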
KDM5B inhibitor: KDM5B demethylase inhibition. Q9UGL1. KDM5B demethylase, FDH-coupled NADH fluorescence (FDH is formaldehyde dehydrogenase). Potency, µM (highest dose often 57.7 µM), usual class: inhibitors. hit rate 2.6% among 220,000; further: nearly all actives have a fitted effect of over 70% in size
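qHTS format, multiple compound concentrations. Buffer 50 mM HEPES pH 7.5/0.01% Tween-20; 200 nM KDM5BΔAP final; 10 min compound preincubation; substrate-mix levels 12.5 µM peptide, 25 µM α-KG, 0.25 mM NAD⁺; 30 min RT; ΔRFU.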
SNCA expr inh: reduces expression of the alpha-synuclein gene; hit rate 0.17% among 140,000; Potency, µM (top dose mostly 57.2 µM), most hits filed as inhibitors; HEK-293 SNCA-luciferase knock-in, luminescence, 24 h; further: nearly all actives have a fitted effect of over 45% in size
IP6K1 inhibitor: IP6K1 kinase inhibition. Q92551. AID 1645851. activity change, % (series mostly up to about 58 µM). hit rate 0.81% among 140,000. IP6K1 kinase, ADP-Glo luminescence, 2 h; active compounds read low; in the data active means activity change below about -25%
Target sequence (Q92551 whole entry, looked up): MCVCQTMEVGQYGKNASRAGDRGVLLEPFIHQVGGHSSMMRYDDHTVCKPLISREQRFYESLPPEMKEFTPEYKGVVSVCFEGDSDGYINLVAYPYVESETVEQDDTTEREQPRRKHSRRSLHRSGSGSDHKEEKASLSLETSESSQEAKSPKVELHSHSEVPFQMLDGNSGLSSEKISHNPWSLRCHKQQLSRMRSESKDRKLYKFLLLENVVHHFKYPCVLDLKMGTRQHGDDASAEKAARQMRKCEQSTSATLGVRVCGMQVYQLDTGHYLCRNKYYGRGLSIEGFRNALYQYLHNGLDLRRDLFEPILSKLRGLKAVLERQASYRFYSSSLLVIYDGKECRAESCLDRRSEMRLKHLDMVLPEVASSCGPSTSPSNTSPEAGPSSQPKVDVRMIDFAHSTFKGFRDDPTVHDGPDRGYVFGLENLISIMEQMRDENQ
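ADP-Glo luminescence measures ADP made by human IP6K1 during a 2 h RT reaction with ATP/IP6 (mix at 1.3 mM/130 uM); top library doses 57.5 and 19.1 uM final.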
Hits are given with their value; i = inactive; ? = inconclusive; nt = no result shown; [ ] = remark or other dose. Unless noted, the call rests on the fitted dose curve; in most records, active means well fitted curve in the direction sought with a large enough effect; inconclusive means small, poorly fitted or top-dose-only effect, or another doubt; inactive means no such curve, though single readings can be large; an effect the other way counts as inactive or inconclusive.

SMILES	HEK293 viab	KDM5B inhibitor	SNCA expr inh	IP6K1 inhibitor
COC(=O)c1cccnc1-n1c(=O)c2cccnc2n(CC(=O)Nc2c(C)cc(C)cc2C)c1=O	i	i	i	i
O=C(O)Cn1ccc2cc(OCC3CCN(C(=O)CCC(F)(F)F)CC3)cnc21	i	35µM	i	i
O=C(c1ccc(C(F)(F)F)cc1)N1CCC(C(=O)N2CCC(N3Cc4cccn4C3=O)CC2)CC1	i	nt	i	i
CC(C(=O)NCc1ccccc1Cl)n1ccc2cc(S(=O)(=O)N3CCCCC3)ccc21 (stereo unspecified)	i	i	i	i
CSc1ccc(-c2cccc(CN3CCC(N[S+](=O)([O-])c4cccc(C(F)(F)F)c4)CC3)c2)cc1	nt	nt	nt	i
COCc1ccc2c(c1)c(OC(C)(C)C(=O)NC1CCOCC1)nn2CCC(C)C	i	40µM	i	i
Cc1ccc(-c2nc(C(=O)N3CCN(c4cc(C)ccc4C)CC3)no2)cc1	i	?	i	i
CCc1nnc(CN(CC)C(=O)c2ccc3nc(-c4ccccc4)cn3c2)o1	i	28µM	i	i
Cc1noc2c(NCCN3CCOCC3)cc(-c3ccsc3)nc12	i	i	i	i
COc1ccccc1-c1cc2c(ccn2Cc2ccncc2)c(N2CCOCC2)n1	i	?	i	i
O=C(C1CCCC1)N1Cc2ccccc2CC2(CCN(CC3CCNC3)C2)C1 (stereo unspecified)	i	?	i	i
Cc1noc2c(-c3cccnc3NC(C)C)cc(-c3ccccc3)nc12	i	31.6µM	i	i
Cc1ncsc1CN1CCCCC1c1nc(CCOCC2CC2)no1 (stereo unspecified)	i	17.8µM	i	i
c1ccc(-n2cc(CN3CCCCC3c3ccccn3)nn2)cc1 (stereo unspecified)	i	28.2µM	i	i
Cc1ccc(-c2ccc3nnc(CNC(=O)c4cccc5[nH]ccc45)n3n2)cc1C	?	35.5µM	i	i
Cn1cc(Cl)cc1C(=O)N[C@H](C1CCNCC1)C1CC(O)C1 (stereo partly specified)	i	i	i	i
OC(CNc1nccc(-c2cccnc2)n1)COc1ccc(Cl)cc1 (stereo unspecified)	i	?	i	i
COc1ccc(S(=O)(=O)Nc2cnc3c(c2)CCC3)cc1	i	nt	i	i
COc1ccc(CC2CN(C(=O)c3ccnc(N)c3)CCO2)cc1 (stereo unspecified)	i	25µM	i	i
Cc1cccc(-n2nc(-c3c(C)nc4scc(CC(=O)NC(C)C(C)C)n4c3=O)cc2C)c1C (stereo unspecified)	i	?	i	i
CCN(CC)C(=O)[C@@H]1CCC[C@@H](NC(=O)c2ccc(C#N)cc2)CN(C)C(=O)C1	i	i	i	i
O=[N+]([O-])c1ccc(-c2nc(-c3ccc(F)cc3)c(-c3ccncc3)[nH]2)cc1	i	nt	i	i
C[S+](=O)([O-])c1ccc(-c2nccc3c(=O)cc(-c4ccncc4)oc23)cc1	i	31.6µM	i	i
COc1ccc(F)cc1-c1ccc(C(=O)O)cc1	i	100µM	i	i
Cc1noc2c(-c3cccnc3NCc3cnccn3)cc(-c3ccccc3)nc12	i	31.6µM	i	i
SMILES	HEK293 viab	KDM5B inhibitor	SNCA expr inh	IP6K1 inhibitor
COc1ccc(-c2cc(C(=O)NCC(C)C)c3c(C4CCNC4)noc3n2)cc1 (stereo unspecified)	i	?	i	i
COc1ccc(-c2nc(N3CCOCC3)cc3c2CN(CC2CC2)C3=O)cn1	i	35.5µM	i	i
O=C(NCCc1ccccc1)c1nc2sccn2c1-c1ccc(C(F)(F)F)cc1	i	nt	?	i
COc1ccc(-c2cccc(C(=O)NCc3ccccc3F)c2)nn1	nt	nt	nt	i
COCc1ccc2c(c1)c(OC(C)(C)C(=O)NCC1CCOCC1)nn2Cc1cccnc1	i	i	i	i
COCCNC(=O)c1nc(-c2ccc([S+](C)(=O)[O-])cc2)c2ccccn12	i	i	i	i
CC(C)n1nc(OC(C)(C)C(=O)NCCOc2ccccc2)c2cc(CN3CCOCC3)ccc21	i	28µM	i	i
Cn1ncc2c(C(=O)NCC3CCCCCC3)cc(-c3ccccc3F)nc21	nt	nt	nt	i
O=C(NCCCc1ccccc1)C1(CCO)CCN(c2ncccn2)C1 (stereo unspecified)	i	25µM	i	i
O=C(NCc1ccc(F)cc1)c1nn(CCOc2ccccc2)c2c1CNCC2	i	nt	?	i
Cc1nn2c(c1-c1ccnn1C(C)C)N(Cc1ccc(O)cc1)CCC2	i	i	i	i
COc1ccc(Cl)cc1C(=O)N1CCc2nc3cc(-c4ccccc4)[nH]n3c(=O)c2C1	i	25µM	i	i
CCN(CC)C(=O)[C@@H]1C[C@H](N)CN1C(=O)c1cc2ccccc2n(C)c1=O	i	31.6µM	i	i
Cc1ccc2nc(C)cc(C(=O)N3CCC(c4cc(CC(=O)O)[nH]n4)CC3)c2c1	i	i	i	i
COc1cccc([S+](=O)([O-])N2CCC3(C2)N=C(c2cccnc2)C(=O)N3)c1 (stereo unspecified)	i	28.2µM	i	i
COc1ncccc1-c1cc2c(ccn2CC2CCN(C)CC2)c(N2CCOCC2)n1	i	25µM	i	i
COc1ccc(CNC(=O)C2CCCCN2Cc2ccc(-c3cc(F)ccc3OC)cc2)cc1 (stereo unspecified)	nt	nt	nt	i
O=C(NC1CCOC2(CCOCC2)C1)c1cnc2c(O)cccn2c1=O (stereo unspecified)	?	32µM	i	i
COc1ccc(OC)c(-c2cc(-c3ccccc3)nc3c(C)noc23)c1	i	35.5µM	i	i
O=C(C1CCCN1C(=O)Nc1ccc(Cl)cc1)N1CCC(c2ccccc2)CC1 (stereo unspecified)	i	nt	i	i
O=[S+]([O-])(NC1CCCN(c2ccc3nnc(C4CC4)n3n2)C1)c1ccccc1 (stereo unspecified)	nt	nt	nt	i
CCCc1noc(-c2ccn3c(CNC(=O)C(C)Oc4ccccc4)nnc3c2)n1 (stereo unspecified)	i	25µM	i	i
C/C1=C/CCC2=CC(OC2=O)C(C)(C)/C=C/C1=O (stereo unspecified)	7.5µM	nt	nt	i
COC[C@@H]1CN(c2cnccn2)C[C@H]1C(=O)N1CCc2ccccc2C1	?	20µM	i	i
COc1ccccc1Cn1c(=O)c(C(=O)N2CCN(C(=O)Cc3ccc(F)cc3)CC2)nc2cccnc21	i[12.5 µM]	nt	i	i
CSc1ccc(NC(=O)c2cc3c(s2)CN(C2CC2)C3)cc1	i	22.4µM	i	i
CC(C)NC(=O)NC1CCN(Cc2cccc(-c3cccs3)c2)CC1	i[12.5 µM]	nt	i	i
Fc1ccccc1CN1CCCC2(CCN(c3cnccn3)C2)C1 (stereo unspecified)	i	32µM	i	i
Cc1noc(C)c1CN1CCc2nc(C(=O)Nc3cccc(C(F)(F)F)c3)oc2CC1	i	25µM	i	i
